Our source for the growth inhibition values is PubChem BioAssay (NCI).

Test [1] is described as follows: NCI Yeast Anticancer Drug Screen. Data for the rad50 strain (AID 155).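 Further: 0% = growth of vehicle-only cultures of the same strain.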 The following applies: S. cerevisiae rad50 strain growth inhibition; at 50.0 µM; hits give high values. A digest of the protocol: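 Growth of the mutant yeast was measured after compound exposure and referenced to vehicle-treated cultures.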
A short description of test [2]: NCI Yeast Anticancer Drug Screen. Data for the mec2-1 strain (AID 157). The following applies: S. cerevisiae mec2-1 strain, at 50.0 µM, hits give high values. A digest of the protocol:
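Growth inhibition is read against vehicle-treated controls after compound exposure of the mec2-1 yeast strain, which is defective in DNA damage repair or cell cycle control.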

Test [3] in a line: NCI Yeast Anticancer Drug Screen. Data for the sgs1 mgt1 strain (AID 161).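 Further: 0% = growth of cultures given vehicle only.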 The following applies: S. cerevisiae sgs1 mgt1 strain, at 50.0 µM, hits give high values. In outline: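 Compounds are added to genetically altered yeast, and growth is compared with cultures given vehicle alone to give percent inhibition.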
A short description of test [4]: NCI Yeast Anticancer Drug Screen. Data for the cln2 rad14 strain (AID 165).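 Further: 0% = growth equal to vehicle treated cultures.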 Particulars: S. cerevisiae cln2 rad14 strain, at 50.0 µM, hits give high values. In outline: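 Growth inhibition, relative to vehicle-treated controls, is the read-out. The test organism is a yeast strain with defined genetic alterations, cln2 rad14.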
Test [5] is described as follows: NCI Yeast Anticancer Drug Screen. Data for the bub3 strain (AID 167). Particulars: S. cerevisiae bub3 mutant strain, at 50.0 µM, hits give high values. A digest of the protocol:
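Whole-cell yeast assay. The mutant strain was incubated with compounds, and growth inhibition was determined by comparison with vehicle-treated cells.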

Test [6] can be described thus: NCI Yeast Anticancer Drug Screen. Data for the mlh1 rad18 strain (AID 175). The following applies: S. cerevisiae mlh1 rad18 strain growth inhibition; at 50.0 µM; hits give high values. In outline:
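Cells of a genetically altered yeast strain, deficient in DNA damage repair, were treated with compound. Their growth was then compared with that of vehicle-treated cultures to give inhibition.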

This is part of a sample that, as a whole, favours compounds with a hit. Of some 79,000 tested, about 15% had one in any assay. Values without a mark were called inactive. Activity calls are given as the source filed them. No stated cut-off is given here; in the data, active means growth inhibition above about 70%; inactive means the rest.

Regarding `Cn1c(C(N)=O)cc(=O)n1-c1ccc([N+](=O)[O-])cc1`, the growth inhibition in test [1] was 6.35%; in test [2], 18.7%; in test [3], 4.45%; in test [4] it was 3.8%; in test [5] it was -6%; in test [6], 0.35%.

For `COc1ccc(C(O)C(=O)c2nc3ccc([N+](=O)[O-])cc3[nH]c2=O)cc1` (stereo unspecified), the growth inhibition was -16.5% in test [1]; -49.5% in test [2]; -29.5% in test [3]; -22.1% in test [4]; -36.5% in test [5]; -5.2% in test [6].

Take `CCC(C)(N)C(=O)O` (stereo unspecified): the growth inhibition was 10% in test [1]; 13.3% in test [2]; 5.1% in test [3]; 2.6% in test [4]; 18.2% in test [5]; 4.05% in test [6].

With `O=c1[nH]c(=O)n(C2OC(CO)C(O)C2O)cc1I` (stereo unspecified), the growth inhibition in test [1] was -10.2%; in test [2] it was -9.95%; in test [3] it was -6.9%; in test [4], 15.2%; in test [5], 5.6%; in test [6] it was -13.8%.

`COC1OC(COC(c2ccccc2)(c2ccccc2)c2ccccc2)C2SC12` (stereo unspecified): the growth inhibition is 23.9% in test [1]; 10% in test [2]; -1.05% in test [3]; 14.2% in test [4]; 4.8% in test [5]; 17.6% in test [6].

As to `Nc1nnc(-c2ccccc2O)o1`, the growth inhibition in test [1] was 36.3%; in test [2] it was 4.25%; in test [3], 23.7%; in test [4] it was 33.1%; in test [5], 21.4%; in test [6], 32.2%.

With `CCOC(=O)C1CN(CCCN2CC(C(=O)OCC)C(=O)C2=O)C(=O)C1=O` (stereo unspecified), the growth inhibition in test [1] is 9.9%; in test [2] it was 7.25%; in test [3], 3.5%; in test [4] it was 24.1%; in test [5], 9.95%; in test [6], -3.95%.

Regarding `CCOc1ccccc1/C=C(\C#N)c1cccc(Cl)c1`, the growth inhibition is 42.6% in test [1]; 9.75% in test [2]; 29.9% in test [3]; 13.8% in test [4]; 19.5% in test [5]; -4.15% in test [6].

With `O=C1N(CC2CO2)CCN1CC1CO1` (stereo unspecified), the growth inhibition is -22.4% in test [1]; -10.2% in test [2]; -5.3% in test [3]; -5.15% in test [4]; -20.4% in test [5]; -76% in test [6].

`COc1ccc([N+](=O)[O-])c(OC)c1`: the growth inhibition in test [1] was 4.4%; in test [2], -19.1%; in test [3] it was -30.9%; in test [4] it was 17.2%; in test [5], -23.4%; in test [6], 9.05%.

Regarding `CCOC(=O)CCCCCCCCC(=O)Nc1ccc(-n2[nH]c(=O)cc2C)cc1`, the growth inhibition is -2.6% in test [1]; -31% in test [2]; -27.6% in test [3]; 6.95% in test [4]; -4.1% in test [5]; -3.3% in test [6].

As to `O=C(O)Cc1cc(=O)[nH]n(-c2ccccc2)c1=O`, the growth inhibition in test [1] is 14.2%; in test [2], 8.6%; in test [3], -1.3%; in test [4] it was 10%; in test [5] it was -4.65%; in test [6], 13.8%.

As to `OCC(O)C(O)C(O)[C@H](O)c1nc2ccccc2[nH]1` (stereo partly specified), the growth inhibition in test [1] was -15.7%; in test [2] it was -1.7%; in test [3], 0.15%; in test [4], -19.6%; in test [5], 27.4%; in test [6] it was 14.8%.

On to `CCOC(=O)Nc1ccc([N+](=O)[O-])c2c1C(=O)c1ccccc1-2`, for which the growth inhibition is -9.55% in test [1]; 2.9% in test [2]; -8.6% in test [3]; -10.7% in test [4]; -21.6% in test [5]; -19.5% in test [6].

Take `O=C(O)C1CCCCN1/N=C/c1cccc([N+](=O)[O-])c1` (stereo unspecified): the growth inhibition in test [1] is 36%; in test [2], 11.9%; in test [3], 22%; in test [4], 1.3%; in test [5], 26.9%; in test [6] it was 11.9%.

With `COc1cccc(-c2nc3ccccc3c(=O)[nH]2)c1OC`, the growth inhibition in test [1] is 33.2%; in test [2], -16.6%; in test [3], 10.1%; in test [4] it was 18.1%; in test [5], 16.5%; in test [6], 19.9%.

`COc1ccc(N=C(C)c2c(O)n(-c3ccccc3)[nH]c2=O)cc1`: the growth inhibition was 98.8% (active) in test [1]; 97.5% (active) in test [2]; 99.2% (active) in test [3]; 99.1% (active) in test [4]; 98.8% (active) in test [5]; 98.5% (active) in test [6].

`COc1ccc(/C=N/Nc2nc3ccccc3c(=O)n2-c2ccccc2)cc1`: the growth inhibition in test [1] is -56.3%; in test [2] it was -17.8%; in test [3], -38.6%; in test [4], -29.2%; in test [5] it was -11%; in test [6], -42%.

For `CCCCCC[C@H](C/C=C\CCCCCCCC(=O)OCCCC)OC(C)=O`, the growth inhibition in test [1] is -14.7%; in test [2], 0.2%; in test [3], -10.2%; in test [4], -14.2%; in test [5], -29.4%; in test [6] it was -8.8%.

As for `CC1(O)CC2C(CC1SC1CC3C(CC1(C)O)C3(C)C)C2(C)C` (stereo unspecified), the growth inhibition was -48.3% in test [1]; -33.5% in test [2]; -45.8% in test [3]; -26.4% in test [4]; -51.7% in test [5]; -33% in test [6].

On to `N=C(N)c1ccc(NC(=O)c2ccc(C(=O)Nc3ccc(C(=N)N)cc3)c(N)c2)cc1`, for which the growth inhibition was 9.9% in test [1]; 18.1% in test [2]; -7.6% in test [3]; -7.85% in test [4]; -1.95% in test [5]; -7.3% in test [6].
